The text below walks through data of ChEMBL document CHEMBL3988442, “University of Dundee, Small-Polar-MMV Screening Library” (2021).

Values joined by “and” are separate entries in the source; they are usually repeats but may differ in a detail not shown here. Identical values can stand only once. About 290 (0.85%) of roughly 34,000 compounds showed an effect of 50% or more. For the sample, strong results were picked, then their nearest neighbours and some compounds at random.

The test has as its system Plasmodium falciparum. The experiment in a line: Plasmodium falciparum sporozoite viability assay. The class given is functional, organism-based. Further details: scale not given: in the data most compounds retested in dose-response had high values.

Turning to `CNC(=O)[C@@H]1CCO[C@@H]2CCN(CCc3ccccc3)C[C@H]21.O=C(O)C(F)(F)F`, the “Percent Effect” value is 14.59%. Still for that read-out and setting: the result for `Clc1ccc(OCCCN2CCN(c3cnccn3)CC2)cc1` reads -11.56%; that for `Cc1ccc(-c2nc(CN3CCc4cnc(C)nc4C3)no2)cc1`, 16.875%; that for `Cc1cc(N2CCN(c3ccc(=O)[nH]n3)CC2)nc(-c2ccncc2)n1`, 8.684%. Still for that read-out and setting: the result for `Cl.O=S1(=O)CCC(NCCn2cncc2-c2ccc3c(c2)CCCO3)C1` (configuration not stated) reads -8.887%. Same read-out and setting: the result for `O=C(CCCc1nnc(-c2ccccc2)o1)N1CCN(C2CC2)CC1` reads 16.07%; that for `COc1ccc2c(c1)c(-c1nc(N(C)C)ncc1CN)cn2C`, 23.78%.

As for `Cc1ccccc1OCCCC(=O)NCC1CN(C)CCO1` (configuration not stated), the “Percent Effect” value (10 mM as filed; unlikely as a test dose) was 6.067% and -2.638% and -0.6996%. The same measure, in the same setting: the result for `Cc1cn2c(n1)C(CNCC1=Cc3cc(Cl)ccc3OC1)CCC2` (configuration not stated) reads 86.97% and 100% and 87.02%.

In the case of `Cc1cnn(CCNCc2nnc(C3CC3)o2)c1`, the “Percent Effect” value came out at 9.956%. Still for that read-out and setting: as for `CN(C)C(=O)CN1CCC2(CC1)CN(S(C)(=O)=O)Cc1ccccc1O2`, the figure is -23.82%. On to `c1ccc(OCCN2CCC(c3cnccn3)CC2)cc1`, for which the “Percent Effect” value is reported as 9.194%. As to `c1ccc(-c2nc(CNC3CCc4ncnn4C3)cs2)cc1` (configuration not stated), the “Percent Effect” value was 1.596%. `CCN(CC)S(=O)(=O)c1cc2c3c(c1)c(C)cc(=O)n3CC2`: the “Percent Effect” value was 16.61%. Same read-out and setting: the result for `CN1CCN(C2CCN(CCOc3ccccc3)CC2)C1=O` reads 2.798%. Consider `CC(=O)N1CCN(Cc2coc(-c3cccc(F)c3)n2)CC1`, for which the “Percent Effect” value (10 mM as filed; unlikely as a test dose) was -29.73% and -43.84% and -27.15%. Turning to `CC(C)(C)n1cc(NCc2cscn2)cn1`, the “Percent Effect” value was 16.3%. Consider `O=C(COCc1ccccc1Cl)N1CCN(c2ncccn2)CC1`, for which the “Percent Effect” value amounted to 3.259%. As to `COc1ccccc1CN(Cc1nc(CC(C)C)no1)C1CC1`, the “Percent Effect” value is reported as -1.432%. With `Cc1nc(C)c(C(=O)OCCNc2ncccc2C#N)s1`, the “Percent Effect” value amounted to 25.07%. Still for that read-out and setting: the result for `COc1ccc(Br)c(C(=O)NCC2CC2)c1` reads 3.186%; that for `CCc1noc(CN(CC)Cc2cc3cc(C)ccc3[nH]c2=O)n1`, -10%; that for `Cc1ccc2c(c1)CN(C(=O)c1cnc(C)cn1)C(CN(C)C)CO2.Cl` (configuration not stated), -2.552%. In the case of `Cc1ccc(NC(=O)Cn2cc(I)cn2)cc1`, for the setting “10 mM as filed; unlikely as a test dose”, the “Percent Effect” value was -17.48% and -21.7% and -14.78%. For the molecule `O=C1NCCN2CCN(C(=O)Nc3ccc(-c4ccccc4)cc3)CC12` (configuration not stated), the “Percent Effect” value (10 mM as filed; unlikely as a test dose) is -23.97% and -24.61%. On to `COC(=O)Nc1ccc(CNc2cncc(-n3cccn3)n2)cc1`, for which the “Percent Effect” value was -0.1023%. Same read-out and setting: as for `CC(C)C(NC(=O)Nc1ccccn1)c1cccs1` (configuration not stated), the figure is 14.64%. Consider `c1cc(-c2cn[nH]c2)ncc1CN1CCCCC1`, for which, for the setting “10 mM as filed; unlikely as a test dose”, the “Percent Effect” value is -7.187% and -9.51%. For the molecule `CC(O)CN1CCC(CNCc2ccc(C(N)=O)cc2)CC1` (configuration not stated), the “Percent Effect” value was determined as 0.9015%.

`CC(=O)Nc1ncc(S(=O)(=O)Nc2ccc(C)cc2)s1`: the “Percent Effect” value (10 mM as filed; unlikely as a test dose) was -23.3% and -22.01%.

On to `CC(=O)N1Cc2ccccc2C[C@H]1C(=O)Nc1ccccn1`, for which, under “10 mM as filed; unlikely as a test dose”, the “Percent Effect” value is 80.79% and 67.33%.

As to `Cc1nn(C)cc1CN1CCC(c2ncc(Cl)cc2S(C)(=O)=O)CC1`, the “Percent Effect” value was 3.927%. Same read-out and setting: the result for `O=C(Cc1cn2ccsc2n1)N1CCCC(n2ccnc2)C1` (configuration not stated) reads 9.411%; that for `COc1ccc2cc(C(=O)N3CCCC(n4ccnc4C)C3)[nH]c2c1` (configuration not stated), -4.765%.

In the case of `CCOc1ccc(C(=O)N2CCCC2c2cnn(C)c2)cn1` (configuration not stated), the “Percent Effect” value came out at 2.866%.

For the molecule `Cc1[nH]ccc1C(=O)Nc1cccc(CN2CCC(O)CC2)c1`, the “Percent Effect” value is listed as 11.84%. Same read-out and setting: the result for `CC(C)[C@H](NS(C)(=O)=O)C(=O)NCc1cc(-c2ccccc2)n[nH]1` reads -6.181%. In the case of `CCc1nc(CNC2CCCc3c2cnn3CC)cs1` (configuration not stated), the “Percent Effect” value (10 mM as filed; unlikely as a test dose) was -15.59% and -14.06%. For `O=C(NCc1nn(-c2ccccc2)c2c1CCC2)NCC1COCCO1` (configuration not stated), the “Percent Effect” value is 13.65%. On the same count and under the same terms, as for `CC(=O)N1CCC(c2cc(C(F)(F)F)nc3nccn23)CC1`, the figure is 1.841%; as for `Cc1nc(CN2CCCC(NCc3nc4ccccc4s3)C2)no1` (configuration not stated), 12.82%. The same measure, in the same setting: as for `O=S(=O)(c1ccccc1)N1CC[C@]2(C[C@@H](OCC3CC3)CO2)C1`, the figure is -7.967%; as for `Cc1cccc(CN2C[C@@H]3[C@@H](C(=O)NCC(C)C)CCS(=O)(=O)[C@@H]3C2)c1.O=C(O)C(F)(F)F`, 5.351%. The same measure, in the same setting: the result for `CCc1ccc(C(=O)Nc2cccc(CN3CCCC3C(N)=O)c2)cc1` (configuration not stated) reads -39.95%; that for `c1cc(C2CCN(c3cnccn3)CC2)ccn1`, 11.86%; that for `c1ccc2oc(CN3CCCC3c3noc(C4CC4)n3)nc2c1` (configuration not stated), 8.668%.

With `CC(=O)Nc1ncc(S(=O)(=O)Nc2ccc3c(c2)OCCO3)s1`, the “Percent Effect” value (10 mM as filed; unlikely as a test dose) was 98.04% and 98.83%. The same measure, in the same setting: the result for `CCn1c(C2CCN(C(=O)c3cc(CC(C)C)on3)CC2)nn(C)c1=O` reads -0.7877% and 5.537%. Consider `Cc1nccc(C(=O)N2CCCC(c3cc(C(F)(F)F)[nH]n3)C2)n1` (configuration not stated), for which the “Percent Effect” value is 8.419%. Still for that read-out and setting: as for `CN(CCc1ccccc1)Cc1c(C2CCNCC2)[nH]c2ncccc12.Cl`, the figure is -0.2567%; as for `COCC1CC2(CCN(c3cccc(C)n3)CC2)CN1c1ncccn1.O=C(O)C(F)(F)F` (configuration not stated), -2.7%.

Take `Cc1nn(C)cc1-c1cncn1CCc1ccc2c(c1)OCCO2.Cl`: the “Percent Effect” value (10 mM as filed; unlikely as a test dose) was 35.23% and 54.6% and 46.78%. On to `O=C(Cn1cc(C2CC2)nn1)N(Cc1ccco1)CC1CCCO1` (configuration not stated), for which the “Percent Effect” value is -0.6519%. For the molecule `CSc1ccc(-c2nc(CN3CCC(NC(C)=O)C3)c(C)o2)cc1` (configuration not stated), the “Percent Effect” value (10 mM as filed; unlikely as a test dose) was 76.12% and 85.32% and 90.74%. Turning to `Cn1cnnc1C1CCN(C(=O)CCCOc2ccccc2F)CC1`, the “Percent Effect” value (10 mM as filed; unlikely as a test dose) is 83.01% and 69.05% and 60.83%. In the case of `CN(C)CCNC(=O)[C@H]1C[C@@H]2CN(C(=O)NCc3ccccc3)C[C@H]1O2.O=C(O)C(F)(F)F`, the “Percent Effect” value is reported as -11.68%. With `CCCNC(=O)Cn1nc(C(C)C)c2cnn(C(C)(C)C)c2c1=O`, the “Percent Effect” value stood at -2.007%. The same measure, in the same setting: the result for `COCC(=O)N1CCOC(c2ccc(N(C)C)cn2)C1` (configuration not stated) reads -1.133%. On the same count and under the same terms, the result for `O=c1[nH]c(CCN2CCCC2Cn2cncn2)nc2ccccc12` (configuration not stated) reads 9.596%; that for `CCc1nnc2n1CCN(CCC(=O)Nc1sccc1C#N)C2`, 5.694%.

Take `Clc1ccc2nc(N3CCC(NCCCC4CCOC4)CC3)sc2c1` (configuration not stated): the “Percent Effect” value (10 mM as filed; unlikely as a test dose) was 74.93% and 78.72%.

For the molecule `CC(C)(C)n1ncc2c(=O)n(CC(=O)NCCc3ccccc3)cnc21`, for the setting “10 mM as filed; unlikely as a test dose”, the “Percent Effect” value was -2.076% and -3.898%.

Regarding `Cc1ccc(CN(CCN(C)C)Cc2ccnn2C2CCCCO2)o1.O=C(O)CC(O)(CC(=O)O)C(=O)O` (configuration not stated), the “Percent Effect” value amounted to -4.714%. On to `Cc1noc(CNc2ccc(C(=O)N3CCCC(C)C3)cc2C)n1` (configuration not stated), for which the “Percent Effect” value (10 mM as filed; unlikely as a test dose) is 12% and 12.75% and 4.849%.

On to `CC/N=c1\nc(NCC)nc2n1C(O)(Nc1ccc(C)cc1C)CS2` (configuration not stated), for which the “Percent Effect” value (10 mM as filed; unlikely as a test dose) is 76.89% and 79.52%. On the same count and under the same terms, as for `Cc1nc(CN2CCc3c(nc(C4CC4)n3C)C2)nc2ccccc12`, the figure is -16.27% and -10.13%.

As for `O=C(Nc1cc(CCC2CCN(CCO)CC2)ccn1)c1ccccn1`, the “Percent Effect” value (10 mM as filed; unlikely as a test dose) was 45.19% and 58.77% and 35.89%. As to `O=C(c1cn(-c2ccccc2Cl)nn1)N1CCSCC1`, the “Percent Effect” value (10 mM as filed; unlikely as a test dose) is -17.97% and -41.49%. With `OCC1CCCN1c1cc(NCCc2nccs2)ncn1` (configuration not stated), the “Percent Effect” value (10 mM as filed; unlikely as a test dose) was 21.04% and 15.76%. Still for that read-out and setting: the result for `CC(Cc1ccsc1)NC(=O)c1cc(N2CCNC2=O)ccc1F` (configuration not stated) reads 74.24% and 61.84%. As for `Cc1nn(C)c(N2CCOCC2)c1CNCc1ccc(N(C)C)nc1`, the “Percent Effect” value (10 mM as filed; unlikely as a test dose) is 6.683% and 14.39% and 13.71%. `COc1ccc(CNCc2c(C)nn(C)c2N2CCOCC2)cc1`: the “Percent Effect” value (10 mM as filed; unlikely as a test dose) is -16.18% and -2.312% and -16.24%. Regarding `COc1cccc(C(=O)Nc2ccc(OC3CCN(C)CC3)cc2)c1`, the “Percent Effect” value (10 mM as filed; unlikely as a test dose) was 24.26% and 49.56% and 59.7%. Still for that read-out and setting: as for `O=C(CCc1ccc2c(c1)OCO2)N1CCCC(n2cccn2)C1` (configuration not stated), the figure is -3.407% and -9.243% and -9.365%.

Consider `COc1cc(CNCC(C)O)cc(Cl)c1OCc1ccc(C)cc1.Cl` (configuration not stated), for which the “Percent Effect” value is on record as -5.385%. In the case of `CN(C)c1cc(C(=O)N2CCN(c3cc(C#N)ccn3)CC2)ccn1`, the “Percent Effect” value worked out at 0.09769%. Same read-out and setting: as for `Cl.c1cnc(N2CCCC(NCc3cccc4c3OCCO4)C2)nc1` (configuration not stated), the figure is -3.04%; as for `Cl.O=C(NCC(F)F)c1cnc(C2CCCN2)cn1` (configuration not stated), 6.016%. Turning to `Cc1cccc(NC2CCN(C(=O)Nc3ccc(F)c(F)c3)CC2)n1`, where the note is “10 mM as filed; unlikely as a test dose”, the “Percent Effect” value was 48.63% and 63.22% and 54.45%. With `Cc1csc(NC(=O)[C@@H]2C[C@H]3[C@H](CCN3c3ncccn3)O2)n1.O=C(O)C(F)(F)F`, the “Percent Effect” value worked out at 2.312%. Same read-out and setting: as for `CC(Cn1ccnc1)NC(=O)C1(c2ccc(F)cc2)CCCC1` (configuration not stated), the figure is 23.02%. The same measure, in the same setting: the result for `COCCC(=O)N1CC[C@@H](N(C)C)[C@@H]1Cc1ccccc1` reads -9.112%. For the molecule `COc1cccc(-n2cc(CN(C)C(=O)c3cc[nH]n3)cn2)c1`, the “Percent Effect” value (10 mM as filed; unlikely as a test dose) is -69.36% and -66.93%. The same measure, in the same setting: as for `CC(C)(CO)NCc1ccc(OCc2ccc3c(c2)OCCO3)cc1.Cl`, the figure is 25.27% and 55.16%; as for `Cc1noc(CN(CCc2cccs2)Cc2cccc(C#N)c2)n1`, -26.23% and -21.92%. For `Cc1cc(CN2CCN(C(=O)c3sccc3C3CC3)CC2)no1`, the “Percent Effect” value is recorded as 1.531%. Turning to `CC(C)c1nc2c(n1C)CCN(Cc1nc(-c3ccoc3)no1)C2`, the “Percent Effect” value (10 mM as filed; unlikely as a test dose) was 83.83% and 76.55% and 70.15%.

For the molecule `O=C(Nc1ccccc1OCCc1ccccn1)N1CCOCC(O)C1` (configuration not stated), the “Percent Effect” value was determined as 6.804%.

`CCCn1cc(NC(=O)c2ccc(S(C)(=O)=O)cc2)ccc1=O`: the “Percent Effect” value is reported as -6.389%.

As to `OCC1CCCN1c1cc(NCCNc2cccnn2)ncn1` (configuration not stated), the “Percent Effect” value (10 mM as filed; unlikely as a test dose) is 9.971% and -4.087%. Still for that read-out and setting: the result for `CCCn1cc(C(=O)N2CCOC(c3nc(-c4cccs4)no3)C2)cn1` (configuration not stated) reads 42.39% and 34.52% and 29.79%. Same read-out and setting: the result for `CN(CC1(CO)CCCC1)c1nc2c(c(=O)[nH]1)Cc1ccccc1OC2` reads 63.62% and 42.71%.
